Source: PubChem BioAssay AID1159580 (chemical genetic matrix, 2015)
About 2,000 (36%) of roughly 5,500 compounds were called active. Another 18% or so got no clear call; they are omitted. No stated cut-off is given here; in the data, active means normalized growth mostly below about 0.91 (no sharp cut-off); inconclusive means no clear call, values can overlap the other calls; inactive means mostly above about 0.92. The list shows a part of the results.

Assay: chemical genetic growth profiling, strain panel (AID 1159580);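 further: tested at 20 µM; growth read once vehicle control cultures reached saturation at 30 °C; 1 = growth at the plate median or of vehicle wells; lower values mean less growth of the strain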
Settings: growth OD

Measured: normalized growth

Cn1c(=O)c2c(ncn2CCO)n(C)c1=O
inactive: S. cerevisiae deletion strains, locus YJR075W, strain HOC1, hits give low values 1 | S. cerevisiae deletion strains, locus YKL009W, strain mrt4, hits give low values 0.99 | S. cerevisiae deletion strains, locus YKL068W, hits give low values 0.991 | S. cerevisiae deletion strains, locus YKL085W, strain MDH1 (second series), hits give low values 0.993 | S. cerevisiae deletion strains, locus YKL085W, strain MDH1, hits give low values 0.993 | S. cerevisiae deletion strains, locus YKL160W, strain elf1, hits give low values 1.02 | S. cerevisiae deletion strains, locus YKL190W, strain CNB1, hits give low values 1 | S. cerevisiae deletion strains, locus YKR001C, strain vps1, hits give low values 0.997 | S. cerevisiae deletion strains, locus YKR026C, strain gcn3, hits give low values 1.02 | S. cerevisiae deletion strains, locus YKR091W, strain srl3, hits give low values 1.02 | S. cerevisiae deletion strains, locus YLL001W, strain dnm1, hits give low values 0.993 | S. cerevisiae deletion strains, locus YLL026W, hits give low values 1.02 | S. cerevisiae deletion strains, locus YLL041C, strain sdh2, hits give low values 1.02 | S. cerevisiae deletion strains, locus YLR027C, strain aat2, hits give low values 1.01 | S. cerevisiae deletion strains, locus YLR039C, strain RIC1, hits give low values 1.02 | S. cerevisiae deletion strains, locus YLR058C, strain SHM2, hits give low values 1.01 | S. cerevisiae deletion strains, locus YLR102C, strain apc9, hits give low values 0.997 | S. cerevisiae deletion strains, locus YLR113W, strain HOG1, hits give low values 0.988 | S. cerevisiae deletion strains, locus YLR221C, strain rsa3, hits give low values 1.01 | S. cerevisiae deletion strains, locus YLR258W, strain gsy2, hits give low values 1.02 | S. cerevisiae deletion strains, locus YLR262C, strain YPT6 (second series), hits give low values 1.08 | S. cerevisiae deletion strains, locus YLR262C, strain YPT6, hits give low values 1.01 | S. cerevisiae deletion strains, locus YLR268W, strain sec22, hits give low values 1.06 | S. cerevisiae deletion strains, locus YLR320W, strain mms22, hits give low values 1.03 | S. cerevisiae deletion strains, locus YLR330W, strain CHS5, hits give low values 1 | S. cerevisiae deletion strains, locus YLR342W, strain FKS1 (second series), hits give low values 0.981 | S. cerevisiae deletion strains, locus YLR342W, strain FKS1, hits give low values 1.02 | S. cerevisiae deletion strains, locus YLR357W, strain rsc2, hits give low values 1 | S. cerevisiae deletion strains, locus YLR370C, strain arc18, hits give low values 1.02 | S. cerevisiae deletion strains, locus YLR371W, strain rom2, hits give low values 1.01 | S. cerevisiae deletion strains, locus YLR384C, strain iki3, hits give low values 1.01 | S. cerevisiae deletion strains, locus YLR418C, strain cdc73, hits give low values 0.985 | S. cerevisiae deletion strains, locus YML016C, strain PPZ1, hits give low values 1 | S. cerevisiae deletion strains, locus YML032C, strain rad52, hits give low values 1.03 | S. cerevisiae deletion strains, locus YML120C, strain ndi1, hits give low values 0.986 | S. cerevisiae deletion strains, locus YML124C, strain tub3, hits give low values 1 | S. cerevisiae deletion strains, locus YMR058W, strain fet3, hits give low values 1.02 | S. cerevisiae deletion strains, locus YMR078C, strain ctf18, hits give low values 0.998 | S. cerevisiae deletion strains, locus YMR125W, strain sto1, hits give low values 1.02 | S. cerevisiae deletion strains, locus YMR129W, hits give low values 1.02 | S. cerevisiae deletion strains, locus YMR205C, strain PFK2, hits give low values 1.02 | S. cerevisiae deletion strains, locus YMR223W, strain ubp8, hits give low values 0.971 | S. cerevisiae deletion strains, locus YMR231W, strain pep5, hits give low values 1 | S. cerevisiae deletion strains, locus YMR263W, strain SAP30, hits give low values 1.02 | S. cerevisiae deletion strains, locus YMR307W, strain GAS1, hits give low values 0.975 | S. cerevisiae deletion strains, locus YNL067W, strain RPL9B, hits give low values 1.02 | S. cerevisiae deletion strains, locus YNL071W, strain lat1, hits give low values 1.01 | S. cerevisiae deletion strains, locus YNL128W, strain TEP1, hits give low values 1 | S. cerevisiae deletion strains, locus YNL153C, strain GIM3, hits give low values 1.04 | S. cerevisiae deletion strains, locus YNL183C, strain NPR1, hits give low values 0.897 | S. cerevisiae deletion strains, locus YNL209W, strain ssb2, hits give low values 1.01 | S. cerevisiae deletion strains, locus YNL233W, strain BNI4, hits give low values 1.03 | S. cerevisiae deletion strains, locus YNL248C, strain rpa49, hits give low values 1.01 | S. cerevisiae deletion strains, locus YNL250W, strain rad50, hits give low values 0.997 | S. cerevisiae deletion strains, locus YNL271C, strain bni1, hits give low values 1.01 | S. cerevisiae deletion strains, locus YNL298W, strain CLA4, hits give low values 1.01 | S. cerevisiae deletion strains, locus YNL307C, strain MCK1, hits give low values 0.969 | S. cerevisiae deletion strains, locus YNL322C, strain KRE1 (second series), hits give low values 1.05 | S. cerevisiae deletion strains, locus YNL322C, strain KRE1, hits give low values 1 | S. cerevisiae deletion strains, locus YNR049C, strain mso1, hits give low values 1.02 | S. cerevisiae deletion strains, locus YNR052C, strain pop2, hits give low values 1.01 | S. cerevisiae deletion strains, locus YOL006C, strain TOP1, hits give low values 0.99 | S. cerevisiae deletion strains, locus YOL012C, strain htz1 1.01 | S. cerevisiae deletion strains, locus YOL147C, strain pex11, hits give low values 1.01 | S. cerevisiae deletion strains, locus YOR001W, strain rrp6, hits give low values 1.02 | S. cerevisiae deletion strains, locus YOR061W, strain CKA2, hits give low values 1.01 | S. cerevisiae deletion strains, locus YOR069W, strain VPS5, hits give low values 1.01 | S. cerevisiae deletion strains, locus YOR070C, strain gyp1, hits give low values 1.02 | S. cerevisiae deletion strains, locus YOR080W, strain dia2, hits give low values 1.04 | S. cerevisiae deletion strains, locus YOR083W, strain WHI5, hits give low values 1.02 | S. cerevisiae deletion strains, locus YOR106W, strain vam3, hits give low values 1.03 | S. cerevisiae deletion strains, locus YOR136W, strain idh2, hits give low values 0.993 | S. cerevisiae deletion strains, locus YOR144C, strain elg1, hits give low values 0.997 | S. cerevisiae deletion strains, locus YOR184W, strain ser1, hits give low values 0.956 | S. cerevisiae deletion strains, locus YOR231W, strain MKK1, hits give low values 0.981 | S. cerevisiae deletion strains, locus YOR265W, strain rbl2, hits give low values 1.01 | S. cerevisiae deletion strains, locus YOR270C, strain vph1, hits give low values 1.05 | S. cerevisiae deletion strains, locus YOR290C, strain snf2, hits give low values 1.03 | S. cerevisiae deletion strains, locus YOR316C, strain cot1, hits give low values 1 | S. cerevisiae deletion strains, locus YPL051W, strain arl3, hits give low values 1.01 | S. cerevisiae deletion strains, locus YPL055C, strain LGE1, hits give low values 0.989 | S. cerevisiae deletion strains, locus YPL078C, strain atp4, hits give low values 1.02 | S. cerevisiae deletion strains, locus YPL106C, strain sse1, hits give low values 1.07 | S. cerevisiae deletion strains, locus YPL240C, strain hsp82, hits give low values 0.985 | S. cerevisiae deletion strains, locus YPL241C, strain CIN2, hits give low values 1.01 | S. cerevisiae deletion strains, locus YPL256C, strain CLN2, hits give low values 0.974 | S. cerevisiae deletion strains, locus YPR119W, strain clb2, hits give low values 1 | S. cerevisiae deletion strains, locus YPR141C, strain kar3, hits give low values 0.996 | S. cerevisiae deletion strains, locus YPR163C, strain tif3, hits give low values 1.02 | S. cerevisiae deletion strains, locus YPR167C, strain met16, hits give low values 0.997 | S. cerevisiae deletion strains, strain wtn01, hits give low values 1.03 | S. cerevisiae strains, strain wild type, hits give low values 0.998
